SMILES strings stand for the structures. In all, about 420,000 compounds went through this assay and about 50,000 (12%) were called active. Inconclusive results (about 26%) are left out. The full list was thinned out, with actives kept by preference. Unmarked numbers belong to inactive results. Calls follow the shape of the dose curve; as a rule, active = well fitted inhibition curve with a large enough effect; inconclusive = small, poorly fitted or top-dose-only effect; inactive = flat fitted curve, though single readings scatter.
% is scaled to controls: 0 for no effect and ±100 for the full control effect; potency is read from the fitted curve at half-maximal effect.

A short description of the experiment: qHTS for Inhibitors of human tyrosyl-DNA phosphodiesterase 1 (TDP1): qHTS in cells in presence of CPT. Also: nearly all actives have a fitted effect of over 55% in size. To be noted: chicken DT40 Tdp1-/-;hTDP1 cells + 20 nM CPT, ATP luminescence, 48 h; series mostly up to 46.2 µM; activity change, negative = growth inhibition: at the top concentration. Put shortly: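 Chicken DT40 Tdp1-/- cells complemented with human TDP1, 400 cells/well, exposed to compounds plus 20 nM camptothecin for at least 48 h at 37 C; viability read as ATP content by CellTiter-Glo luminescence.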
On the technique in general: In qHTS, concentration-response curves come from the screen itself.
Take `CN(C)NC(=O)C(NC(=O)c1ccc(N)cc1)C12CC3CC(CC(C3)C1)C2` (stereo not drawn): the “activity change, negative = growth inhibition” value is 1.22%.

For the compound `CN1C(=O)c2[nH]nc(-c3ccc(F)cc3)c2C1c1ccccn1` (stereo not drawn), the “activity change, negative = growth inhibition” value was -21.5%. `COc1ccc2c(c1)c(C(=O)N/N=C/c1cccs1)c(C)n2C`: the Potency was 9.2 µM (active). On to `CCOC(=O)C1CCN(C(=O)c2ccc3c(=O)n4nc(Nc5ccccc5CC)sc4nc3c2)CC1`, for which the Potency is 13 µM (active). As to `O=c1ccc(-c2ccc(S(=O)(=O)Nc3ccccc3)o2)n[nH]1`, the “activity change, negative = growth inhibition” value was -6.29%. For `CCOC(=O)c1ccc(NC(=O)c2c(NCc3cccc(OC)c3)sc3c2CCC3)cc1`, the Potency was 10.3 µM (active). For `COC(=O)C[C@H]1C[C@@H]2c3cc(NC(=O)Nc4ccccc4)ccc3O[C@@H]2[C@@H](CO)O1`, the “activity change, negative = growth inhibition” value was -6.14%. Consider `Cc1ccccc1C(=O)Nc1ccc(N2CCCCCC2)cc1`, for which the Potency is 14.6 µM (active).

On to `CCn1c(Cc2ccccc2)nnc1SCc1nc2ccccc2c(=O)[nH]1`, for which the “activity change, negative = growth inhibition” value was -18.4%.

Take `C[N+]1(CC(=O)c2cccs2)CCOCC1`: the “activity change, negative = growth inhibition” value is -8.52%. For `CCCCN(CC)C(=O)C1CCCN(S(=O)(=O)c2cccc3nsnc23)C1` (stereo not drawn), the Potency is 25.9 µM (active). The same measure, in the same setting: under `COc1ccc(CCn2c(=N)c(C(=O)NCc3ccco3)cc3c(=O)n4cccc(C)c4nc32)cc1` stands 20.6 µM (active).

For the compound `CCC(=O)c1ccc(OCC(=O)Nc2ccc(N3CCCCC3)cc2)cc1`, the “activity change, negative = growth inhibition” value was -105%. With `CCCn1c(N)c(C(=O)CSc2nnc(Cc3cccs3)n2C2CC2)c(=O)[nH]c1=O`, the “activity change, negative = growth inhibition” value was 4.23%. Still for that read-out and setting: under `O=C(Cc1ccc(Cl)cc1)NC1CCS(=O)(=O)C1` (stereo not drawn) stands -2.99%; under `C=CCN(CC=C)C(=O)COC(=O)c1n[nH]c2ccccc12`, -1.43%; under `COc1ccc2oc(C)c(NC(C)=O)c2c1`, 3.05%. Regarding `Cc1ccccc1NC(=O)Cn1cc(C(=O)C2CC2)c2ccccc21`, the “activity change, negative = growth inhibition” value was -24.4%. In the case of `COc1ccc(C(=O)NC2CC(C)(C)NC(C)(C)C2)cc1OC`, the “activity change, negative = growth inhibition” value is 1.23%. Still for that read-out and setting: under `CCOc1ccc(NC(=O)c2ccc(CSc3nnnn3C)cc2)cc1` stands -9.3%; under `COc1ccc(C(=O)COC(=O)CNC(=O)c2cccs2)cc1Br`, 6.66%. Regarding `O=C(c1cccc([N+](=O)[O-])c1)N1CCN(C(=O)c2ccco2)CC1`, the “activity change, negative = growth inhibition” value was 3.27%. On to `CSCCC(NC(=O)c1ccco1)C(=O)Nc1cc(C)ccn1` (stereo not drawn), for which the “activity change, negative = growth inhibition” value is -18.2%.

On to `COc1ccc(Cc2nnc(NC(=O)c3ccc(OC)cc3OC)s2)cc1`, for which the “activity change, negative = growth inhibition” value is -19.9%. The same measure, in the same setting: under `Cc1ccc(Cn2cc(C(=O)NN)c(=O)c3ccc(F)cc32)cc1` stands -22.5%; under `COc1ccc(CCNC(=O)CSc2nnc(CNC(=O)c3cccs3)o2)cc1OC`, -3.57%. Same read-out and setting: under `CCOC(=O)N1CCN(C(=O)CSc2nc(C)nc3c2c(=O)n(C)c(=O)n3C)CC1` stands -4.74%.

Consider `CCCCn1c(SCC(=O)NCC2CCCO2)nc2ccc(N3CCOCC3)cc2c1=O` (stereo not drawn), for which the “activity change, negative = growth inhibition” value is -16.2%. Regarding `CCN(C(=O)Cn1cnc2sc(C)c(S(=O)(=O)N3CCN(c4ncccn4)CC3)c2c1=O)c1ccccc1F`, the “activity change, negative = growth inhibition” value is -17.6%. Same read-out and setting: under `Cc1cccc(CSc2nc3ccncc3n2Cc2ccc(C(=O)O)cc2)c1` stands -0.967%; under `O=C(COC(=O)Cc1ccc([N+](=O)[O-])cc1)NC1CCCCCC1`, -14.7%. For the compound `CCCNC(=O)CCc1c(C)nc2c(c(C)nn2-c2ccccc2)c1C`, the “activity change, negative = growth inhibition” value is -9.57%. Consider `CC(C)CC(=O)Nc1ccc(Cc2ccncc2)cc1`, for which the “activity change, negative = growth inhibition” value was -22.1%. As to `Cc1ccc(S(=O)(=O)Nc2ccc3c(c2)C(=O)N([C@H](C)CO)C[C@@H](C)[C@@H](CN(C)C(=O)Nc2cccc4ccccc24)O3)cc1`, the Potency is 20.6 µM (active). With `NC(=O)C1=C[C@@H](c2csc3ccccc23)C[C@@H](OCc2ccc(CO)cc2)O1`, the Potency is 25.9 µM (active).

For `CNC(=S)Nc1ccc([N+](=O)[O-])cc1`, the “activity change, negative = growth inhibition” value was -11.1%. As to `COc1cc(C(=S)NC2CCCCC2)ccc1O`, the “activity change, negative = growth inhibition” value was -6.73%. Consider `C#Cc1ccc([C@@H]2C=C(C(=O)O)O[C@H](OCCCCO)C2)cc1`, for which the “activity change, negative = growth inhibition” value was -6.55%.

For the compound `C=CCNCCCCOc1ccccc1`, the “activity change, negative = growth inhibition” value is -25.9%. On the same count and under the same terms, under `COc1ccc(-c2nn(-c3ccccc3)cc2/C=C\C(=O)N2CCOCC2)cc1[N+](=O)[O-]` stands 12.3%; under `COc1cc(CCC(=O)Nc2ccncc2Cl)cc(OC)c1OC`, -1.48%; under `COc1ccc(NC(=O)c2cc3cc(C)ccc3n2C)cc1`, -22.3%. For the compound `C=CCn1c(=S)[nH]c2nc3c(cc2c1=O)COC(C)(C)C3`, the “activity change, negative = growth inhibition” value was -8.44%.

As to `O=C(O)CC(c1ccccc1F)N1Cc2ccccc2C1=O` (stereo not drawn), the “activity change, negative = growth inhibition” value was -6.62%. `CC(Oc1ccc(Br)cc1)C(=O)NCC(c1ccco1)N1CCCCC1` (stereo not drawn): the “activity change, negative = growth inhibition” value was -24.4%. `O=C(NCCc1ccccc1)c1cnc2sc(N3CCCC3)nn2c1=O`: the Potency is 16.4 µM (active).

In the case of `C=CCC[C@@H](Cc1ccc(F)cc1)C(=O)OC[C@@H](C)NC(=O)[C@H](CC=C)CC(=O)N(CCO)Cc1ccccc1`, the Potency is 13 µM (active).

For `O=C(NCc1ccccn1)C1CCN(S(=O)(=O)c2ccc(Br)cc2)CC1`, the “activity change, negative = growth inhibition” value is -7.15%. The same measure, in the same setting: under `C[C@@H]1NS(=O)(=O)c2cc(Cl)ccc2O[C@@H]1c1ccccc1` stands -1.11%; under `CCCOc1ccc(C(=O)CCC(=O)OC(C)C(=O)Nc2ccc(NC(C)=O)cc2)cc1` (stereo not drawn), 12.4%.

Turning to `CCOc1ccc(S(=O)(=O)Nc2ccc(S(=O)(=O)Nc3cc(OC)ccc3OC)cc2)cc1`, the “activity change, negative = growth inhibition” value was -1.74%. Consider `COC(=O)c1ccc(CSc2nc3ccccc3c(=O)n2-c2cccc(OC)c2)o1`, for which the Potency is 20.6 µM (active). In the case of `CCOc1cc(CN2CCCC(CO)(Cc3ccc(F)cc3F)C2)ccc1OC` (stereo not drawn), the “activity change, negative = growth inhibition” value is -24.9%.

The values above are taken from PubChem BioAssay AID686979 (National Center for Advancing Translational Sciences (NCATS), 2013).
